Experimental data published in PubChem BioAssay AID1159580 (chemical genetic matrix, 2015).
Values joined by “and” are separate entries in the source; they are usually repeats but may differ in a detail not shown here. Identical values can stand only once. In all, about 5,500 compounds went through this assay and about 2,000 (36%) were called active. About 18% were inconclusive and are not listed. No stated cut-off is given here; in the data, active means normalized growth mostly below about 0.91 (no sharp cut-off); inconclusive means no clear call, values can overlap the other calls; inactive means mostly above about 0.92. This is one part of the list.

Assay: chemical genetic growth profiling, strain panel (AID 1159580);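 further: tested at 20 µM; growth read once vehicle control cultures reached saturation at 30 °C; 1 = growth at the plate median or of vehicle wells; lower values mean less growth of the strain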
Details: S. cerevisiae deletion strains, growth OD

Measured: normalized growth

CCN(Cc1ccncc1)C(=O)C(CO)c1ccccc1 (stereo unspecified)
inactive: locus YAL013W, strain DEP1, hits give low values 0.993 and 0.979 | locus YAL021C, strain ccr4, hits give low values 1.04 | locus YAL026C, strain drs2, hits give low values 1.03 | locus YAL030W, strain snc1, hits give low values 1.02 | locus YAL040C, strain CLN3, hits give low values 0.996 | locus YBL061C, strain skt5, hits give low values 1.02 | locus YBR009C, strain hhf1, hits give low values 1.03 | locus YBR021W, strain FUR4, hits give low values 1.01 | locus YBR023C, strain chs3, hits give low values 1.03 | locus YBR171W, strain sec66, hits give low values 1.04 | locus YBR229C, strain ROT2, hits give low values 0.996 | locus YBR231C, strain swc5, hits give low values 1.03 | locus YBR279W, strain paf1, hits give low values 1.01 | locus YCL011C, strain gbp2, hits give low values 1.02 | locus YCL016C, strain dcc1, hits give low values 1.03 | locus YCL029C, strain bik1, hits give low values 0.973 | locus YCL061C, strain MRC1 (second series), hits give low values 1.01 | locus YCL061C, strain MRC1, hits give low values 1.03 | locus YCL069W, strain vba3, hits give low values 1.03 | locus YCR088W, strain abp1, hits give low values 1.02 | locus YDL005C, strain med2, hits give low values 1.04 | locus YDL035C, strain GPR1, hits give low values 1 | locus YDL040C, strain nat1, hits give low values 1.02 | locus YDL074C, strain BRE1, hits give low values 0.989 | locus YDL101C, strain DUN1, hits give low values 0.987 | locus YDL134C, strain PPH21, hits give low values 0.999 | locus YDL185W, strain tfp1, hits give low values 0.964 | locus YDL192W, strain arf1, hits give low values 0.976 | locus YDR001C, strain nth1, hits give low values 1.02 | locus YDR069C, strain doa4, hits give low values 1.04 | locus YDR101C, strain arx1, hits give low values 0.985 | locus YDR137W, strain rgp1, hits give low values 1.07 | locus YDR150W, strain NUM1, hits give low values 0.994 | locus YDR159W, strain sac3, hits give low values 1.03 | locus YDR162C, strain NBP2, hits give low values 0.985 | locus YDR195W, strain ref2 1.02 | locus YDR297W, strain sur2, hits give low values 1.02 | locus YDR318W, strain mcm21, hits give low values 0.989 | locus YDR334W, strain swr1, hits give low values 1.03 | locus YDR335W, strain msn5, hits give low values 1.04 | locus YDR363W, strain ESC2, hits give low values 0.991 | locus YDR388W, hits give low values 0.993 | locus YDR392W, strain spt3, hits give low values 0.987 | locus YDR502C, strain sam2, hits give low values 1.01 | locus YEL003W, strain gim4, hits give low values 1.01 | locus YEL037C, strain rad23, hits give low values 1.02 | locus YEL061C, strain CIN8 (second series), hits give low values 1.03 | locus YEL061C, strain CIN8, hits give low values 0.995 | locus YER002W, strain NOP16, hits give low values 0.994 | locus YER015W, strain faa2, hits give low values 1.01 | locus YER016W, strain bim1, hits give low values 1.03 | locus YER110C, hits give low values 0.988 | locus YER111C, strain swi4, hits give low values 1.03 | locus YER155C, strain BEM2 (second series), hits give low values 1.03 | locus YER155C, strain BEM2, hits give low values 0.994 | locus YER167W, strain BCK2, hits give low values 0.989 | locus YFR010W, strain ubp6, hits give low values 1.02 | locus YGL078C, strain dbp3, hits give low values 1 | locus YGL086W, strain mad1, hits give low values 1 | locus YGL167C, strain pmr1, hits give low values 1.02 | locus YGL173C, strain kem1, hits give low values 1.04 | locus YGL227W, strain vid30, hits give low values 1.04 | locus YGL240W, strain doc1, hits give low values 1.03 | locus YGL248W, strain PDE1, hits give low values 1 | locus YGL253W, strain hxk2, hits give low values 1.02 | locus YGR078C, strain PAC10, hits give low values 0.989 | locus YGR135W, strain pre9, hits give low values 0.994 | locus YGR229C, strain SMI1, hits give low values 0.997 | locus YGR252W, strain gcn5, hits give low values 1.11 | locus YHR013C, strain ard1, hits give low values 1.05 | locus YHR027C, strain rpn1, hits give low values 1.05 | locus YHR030C, strain SLT2, hits give low values 0.981 and 1 | locus YHR079C, strain IRE1 (second series), hits give low values 0.984 | locus YHR079C, strain IRE1, hits give low values 0.989 | locus YHR094C, strain hxt1, hits give low values 0.977 | locus YHR129C, strain ARP1, hits give low values 0.993 | locus YHR142W, strain chs7, hits give low values 1.02 | locus YHR200W, strain rpn10, hits give low values 0.992 | locus YIL066C, strain RNR3, hits give low values 0.997 | locus YIL073C, strain SPO22, hits give low values 0.926 | locus YIL125W, strain kgd1, hits give low values 0.984 | locus YIR030C, strain dcg1, hits give low values 1 | locus YJL092W, strain hpr5, hits give low values 1.02 | locus YJL095W, strain BCK1 (second series), hits give low values 1.01 | locus YJL095W, strain BCK1, hits give low values 0.972 and 1.01 | locus YJL115W, strain asf1, hits give low values 1.04 | locus YJL129C, strain trk1, hits give low values 1.04 | locus YJL134W, strain LCB3, hits give low values 0.995 | locus YJL154C, strain vps35, hits give low values 1.02 | locus YJL164C, strain tpk1, hits give low values 1.02 | locus YJL166W, strain qcr8, hits give low values 1.02 | locus YJL168C, strain set2, hits give low values 0.983 | locus YJL187C, strain SWE1 (second series), hits give low values 0.979 | locus YJL187C, strain SWE1, hits give low values 1.02 | locus YJR043C, strain POL32, hits give low values 0.988 | locus YJR066W, strain TOR1, hits give low values 0.95
